# Source: ChEMBL document CHEMBL1157539, “Thousands of chemical starting points for antimalarial lead identification” (Nature, 2010)
# Test system: Plasmodium falciparum
# Assay: GSK_TCMDC: Inhibition of Plasmodium falciparum 3D7 in whole red blood cells, using parasite LDH activity as an index of growth. Test compounds present at 2uM
# Type: functional
row,SMILES,Inhibition [%]
1,CCNC(=O)N1CCN(c2nc(-c3ccccc3)nc(COC)c2Cc2ccc(C)cc2)CC1,95
2,Cc1sc2nc(CSc3ccccc3)nc(N3CCN(CC(=O)N4CCCC4)CC3)c2c1C,91
3,Cc1cccc(-c2nc(Nc3ccncc3)c3ccc([N+](=O)[O-])cc3n2)n1,87
4,CC(C)(C)c1nn(-c2ccccc2)c2[nH]c(=O)c(CNC3CCCC3)cc12,100
5,Cc1cc(OCC(=O)Nc2ccc(-c3nc4ccccc4[nH]3)cc2)cc(C)c1Cl,99
6,COc1ccc(CNC(=O)c2cc3c(=O)n4ccccc4nc3n(CCc3ccccc3)c2=N)cc1,99
7,CC1CN(c2cnn(Cc3cccc(NC(=O)Nc4cccc(C(F)(F)F)c4)c3)c(=O)c2Cl)CC(C)N1.O=C(O)C(F)(F)F (stereo unspecified),96
8,CCCN(CCC)CCCN(CCCN(CCC)CCC)c1cc(C)nc(Nc2ccc(Cl)cc2)n1.Cl,100
9,CC(CN1CCN(CC(c2ccc(F)cc2)N2CCN(C)CC2)CC1)C(=O)c1ccc(O)cc1.O=C(O)/C=C\C(=O)O (stereo unspecified),97
10,CC(=O)Nc1ncc(C(=O)Nc2cccc(-c3cccc(-c4nc5cccc(C)c5[nH]4)c3)c2)s1,94
11,CS(=O)(=O)Cc1ccc(Nc2nccc(-c3c(-c4cccc(NC(=O)C5CCCCC5)c4)nn4ncccc34)n2)cc1,98
12,CS(=O)(=O)CCN(CCS(C)(=O)=O)Cc1ccc(-c2ccc3ncnc(Nc4ccc(OCc5cccc(F)c5)c(Cl)c4)c3c2)o1.Cc1ccc(S(=O)(=O)O)cc1,90
13,CS(=O)(=O)CCNCc1ccc(-c2ccc3c(Nc4ccc(Oc5ccccn5)cc4)ccnc3c2)o1,100
14,Cc1[nH]c2ccc(-c3ccccc3)cc2c(=O)c1Br,97
15,COc1ccc2c(OC)c(CNCCCCCCNCc3ccc4cc(OC)ccc4c3OC)ccc2c1.CS(=O)(=O)O,98
16,CCn1c(-c2nonc2N)nc2c(-c3cccc(NC(=O)Nc4ccccc4OC)c3)ncc(OCCCN)c21.O=C(O)C(F)(F)F,92
17,O=C(NCc1ccc(Cl)c(Cl)c1)c1cccc(C2CCCN(Cc3ccc4[nH]cnc4c3)C2)c1 (stereo unspecified),95
18,CCc1nnc2sc(-c3cccc(NC(=O)c4ccc(OC)c(Cl)c4)c3)nn12,92
19,C1=CN(Cc2ccccc2)C=CC1=C1C=Nc2ccccc21,90
20,Cc1csc(-c2ncc(OC[C@@H](N)Cc3ccccc3)cc2-c2ccc3[nH]nc(C)c3c2)c1.O=C(O)C(F)(F)F,98
21,CCCN(CCC)C(=O)c1cc(C(=O)N[C@@H](Cc2ccccc2)[C@H](O)CNCc2cccc(C(F)(F)F)c2)cc(N2CCCCS2(=O)=O)c1,99
22,O=C(NCc1cccc(OC(F)(F)F)c1)c1cnc2c(c1)nc(-c1c[nH]c(-c3ccccc3)n1)n2CCc1c[nH]cn1,99
23,CC(=O)c1ccc(NC(=O)Nc2ccc(N(C)c3ccnc(NC4CC4)n3)cc2)cc1,100
24,Cc1onc(-c2ccc(Cl)cc2)c1-c1ccnn1S(=O)(=O)c1ccc(Cl)cc1,100
25,O=C(Nc1cccc(-c2ccc(-c3nc4ccccc4[nH]3)cc2)c1)Nc1ccc2c(c1)OCO2,90
26,CCOC(=O)CNC(=O)c1cc(=O)c2ccccc2o1,99
